{"source": "PubChem BioAssay AID720591", "about": "(Broad Institute, 2013)", "note": "Out of some 1,200 compounds screened, about 60 (5%) were called active. Roughly 1% stayed inconclusive and do not appear here.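 Rule for the calls: active = Decreasing signal and fitted IC50 at most twice the top valid tested dose; inconclusive = Bad fit or a level curve showing 30 to 70% inhibition; inactive = the rest.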 Only a sample is shown. Entries with a potency or affinity are not part of this list.", "data": [{"molecular_target": "NAD-dependent protein deacylase sirtuin-5, mitochondrial (Homo sapiens) (UniProt Q9NXA8)", "sequence (Q9NXA8 whole entry, looked up)": "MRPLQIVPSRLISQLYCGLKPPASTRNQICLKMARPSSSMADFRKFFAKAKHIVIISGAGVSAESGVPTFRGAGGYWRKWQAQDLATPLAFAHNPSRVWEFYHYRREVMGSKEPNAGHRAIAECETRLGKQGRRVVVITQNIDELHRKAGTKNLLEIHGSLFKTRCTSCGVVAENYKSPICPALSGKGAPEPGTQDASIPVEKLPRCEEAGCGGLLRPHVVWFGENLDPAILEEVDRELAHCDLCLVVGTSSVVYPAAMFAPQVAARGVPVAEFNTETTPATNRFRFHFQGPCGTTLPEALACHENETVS", "assay": "SIRT5 desuccinylase inhibitors, dose response, biochemical, fluorescence imaging, cherry-pick, set 5 (AID 720591)", "details": "Purified SirT5, succinyl-peptide AMC, trypsin-coupled fluorescence; series mostly up to 15 µM", "values": [{"molecule": "Cc1c(C(=O)c2ccc(N(C)C)cc2)c2ccccn2c1CCC#N", "outcome": "inactive"}, {"molecule": "CCc1nonc1NC(=O)c1oc2ccc(Cl)cc2c1C", "outcome": "inactive"}, {"molecule": "COc1ccc2c(c1)C(=O)O[C@@H](c1ccccc1)C[C@@H](O)C(=O)CC2", "outcome": "inactive"}, {"molecule": "CCOc1ccc(OCC)c(NC(=O)C2CCCN(C(=O)c3ccc(Cl)cc3)C2)c1", "note": "(centres undefined)", "outcome": "inactive"}, {"molecule": "COc1ccc(OC)c(NC(=O)CSc2nnc(CNC(=O)c3cccs3)o2)c1", "outcome": "inactive"}, {"molecule": "COc1ccc(C(=O)OC(C)C(=O)NCC2CCCCC2)cc1S(=O)(=O)N1CCOCC1", "note": "(centres undefined)", "outcome": "inactive"}, {"molecule": "CCC(=O)Nc1cccc(-c2cc3ccccc3oc2=O)c1", "outcome": "inactive"}, {"molecule": "COc1cc2cc(C#N)c(SCC(=O)Nc3cc(C)on3)nc2cc1OC", "outcome": "inactive"}, {"molecule": "Cc1ccc(CNC(=O)CCCCCNC(=O)N2CCn3c2nc2ccccc23)cc1", "outcome": "inactive"}, {"molecule": "O=C(NC1CCCCC1)c1ccc(S(=O)(=O)c2ccccc2)cc1", "outcome": "inactive"}, {"molecule": "CCOC(=O)C1CCN(C(=O)Cn2cc(C(=O)OC)c3ccccc32)CC1", "outcome": "inactive"}, {"molecule": "COc1ccc(NC(=O)CN2CCN(c3ccccn3)CC2)cc1Cl", "outcome": "inactive"}, {"molecule": "C=C(C)COc1ccc(-c2ncncc2-c2ccc(OC)cc2)c(O)c1", "outcome": "inactive"}, {"molecule": "COc1ccc(-c2csc3nc(C(C)C)oc(=O)c23)cc1OC", "outcome": "inactive"}, {"molecule": "Cn1cc(C(=O)NCCc2ccccc2)c(=O)c2cc(S(=O)(=O)N3CCOCC3)ccc21", "outcome": "inactive"}, {"molecule": "CC(C)c1ccccc1NC(=O)c1cnccn1", "outcome": "inactive"}, {"molecule": "O=C(c1ccccc1)c1coc2ccc(O)c(Cl)c12", "outcome": "inactive"}, {"molecule": "CC(C)(C)C(=O)Oc1cccc(Nc2ncnc3ccccc23)c1", "outcome": "inactive"}, {"molecule": "O=C(O)CCC(=O)Nc1ccc(-c2nc3ccc(C(=O)c4ccccc4)cc3[nH]2)cc1", "outcome": "inactive"}, {"molecule": "Nc1nc(-c2ccc(C(=O)O)cc2)cs1", "outcome": "inactive"}, {"molecule": "Cc1ccc(S(=O)(=O)NCC(=O)OCC(=O)NCc2ccc(F)cc2)cc1", "outcome": "inactive"}, {"molecule": "Cc1nnc(SCC(=O)Nc2ncc3c(n2)CC(c2ccccc2)CC3=O)s1", "note": "(centres undefined)", "outcome": "inactive"}, {"molecule": "Cc1ccc(S(=O)(=O)Nc2ccc(N(C)C)cc2)cc1", "outcome": "inactive"}, {"molecule": "COc1ccc(N2CC(NC(=O)N3CCc4ccccc43)CC2=O)cc1OC", "note": "(centres undefined)", "outcome": "inactive"}, {"molecule": "CN(C)CCOC(=O)NCC12CC3CC(CC(C3)C1)C2", "outcome": "inactive"}, {"molecule": "C[C@@H]1CN([C@@H](C)CO)C(=O)CCCn2nncc2CO[C@H]1CN(C)C(=O)C1CCCCC1", "outcome": "inactive"}, {"molecule": "CCCCCCN1C[C@@H](O)[C@H](n2cc(COC(=O)c3ccccc3)nn2)C[C@@H]1c1ccc(C)cc1", "outcome": "inactive"}, {"molecule": "C[C@H]1COc2cc(NCCO)ccc2S(=O)(=O)N1", "outcome": "inactive"}, {"molecule": "Cc1ccc(S(=O)(=O)N2C[C@@H]3CCCC[C@@H]3[C@@H](C)[C@H]2c2cn(Cc3ccccc3)c3ncccc23)cc1", "outcome": "inactive"}]}]}
